Results as given in the supplement of paper PMC11417369.
± gives the standard deviation of the averaged measurements. The full ranking holds about 25,000 sequences; the median of “ln(normalized median fluorescence intensity)” is about 10, and the highest 2% start at about 12. Shown is part of a subset that was picked to be rich in the highest values.

The sequences below were run on PfAP2-G AP2 domain (GST-tagged) (assay: gcPBM binding intensity (ln(normalized median fluorescence intensity)); higher = stronger DNA binding).
Summary of the method: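 An Agilent 4 × 180k array carrying primer-extended double-stranded 36-bp intergenic genomic probes and negative controls received GST-tagged P. falciparum DNA-binding domains expressed in E. coli, about 25 μg on average, for 1 h. The binding buffer contained 1× PBS, 1% milk, 0.2 mg/ml BSA, 0.5% salmon testes DNA and 0.03% Triton X-100. Binding intensity is the top Masliner-normalised natural-log median intensity across replicate spots of either probe orientation, read after Alexa488 anti-GST antibody staining and a 488 nm scan.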
“TTTATTTATTATTATGTACACACTATATTAAAACAT [CACACA_site700]” was tested, and the “gcPBM binding intensity (ln)” value was 11.4 ± 0.87.
For “TACATACACAGACACACACACATATATATATATATA [CACACA_site3557]”, the “gcPBM binding intensity (ln)” value was 10.2 ± 0.38.
With “TTAATATAATAGAAGTGTACACACATATTTATGTGT [XGTACX_site6672]” the “gcPBM binding intensity (ln)” value was 11.5 ± 0.78.
In the case of “ATTTTTGTACACTTCTTTTTTTTTTTTCTTTTATGT [CACACA_negctrl_site1323]”, the “gcPBM binding intensity (ln)” value is reported as 11.4 ± 0.68.
“TGTTTTGTTTTTTGGGGTACATGTTTTGTATTATAT [XGTACX_site7997]” was tested, and the “gcPBM binding intensity (ln)” value was 11.6 ± 0.78.
With “ATATATATATATATTTGTACGTATTATGTATTTTTT [XGTACX_site3530]” the “gcPBM binding intensity (ln)” value was 11.5 ± 0.98.
In the case of “AAAAAATATAAAACGAGTACATATATAATAAGCAAA [XGTACX_site1360]”, the “gcPBM binding intensity (ln)” value is reported as 11.4 ± 0.82.
With “AAGGATATAAAAAAACGTACGTACGATAATATAATT [XGTACX_site1292]” the “gcPBM binding intensity (ln)” value was 11.6 ± 0.91.
“AAACGATTAATGTGTACACACATAGTTATAAACATA [CACACA_site7073]” was tested, and the “gcPBM binding intensity (ln)” value was 11.7 ± 1.2.
With “TCAATATAAATTAGTTGTACAGTTTTTTTTAATTAT [XGTACX_site6358]” the “gcPBM binding intensity (ln)” value was 11.5 ± 0.92.
For “TGTTATATTTGTGCGTGTACACATTTGAAAAAATAT [XGTACX_site3796]”, the “gcPBM binding intensity (ln)” value was 11.8 ± 1.1.
In the case of “TTATAAAACACAAAATGTACAAAAAATTATAATTAA [XGTACX_site6859]”, the “gcPBM binding intensity (ln)” value is reported as 10.7 ± 0.33.
With “TATTATATATATAGGTGTACGCATTTGTCCTTTATA [XGTACX_site1385]” the “gcPBM binding intensity (ln)” value was 11.7 ± 1.1.
“TGTTCCGAAGGTTGTACACACATAGAAATATACATA [CACACA_site3874]” was tested, and the “gcPBM binding intensity (ln)” value was 11.6 ± 0.74.
In the case of “TATACACATATATAAAGTACATATATGTGTAAAAAA [XGTACX_site8582]”, the “gcPBM binding intensity (ln)” value is reported as 11 ± 0.64.
“TAAAAAATAAATATATGTACGCAATAAATGTGTTAA [XGTACX_site4043]” was tested, and the “gcPBM binding intensity (ln)” value was 11.6 ± 1.1.
“GAAAAGTAGACAATATGTACATATAGTATTTATAAA [XGTACX_site878]” was tested, and the “gcPBM binding intensity (ln)” value was 11.1 ± 0.69.
For “AAGAAAAAAGGGGACAAGGCATATCTATATATACAT [TGCATGCA_negctrl_site172]”, the “gcPBM binding intensity (ln)” value was 10.7 ± 0.52.
“ATTTTTTTTAATTTGTACAAATTTTGTTCACAATTT [CACACA_negctrl_site1301]” was tested, and the “gcPBM binding intensity (ln)” value was 10.8 ± 0.4.
“GTGTAATATGAAATGTGTACACACGCACACACAAAA [XGTACX_site6180]” was tested, and the “gcPBM binding intensity (ln)” value was 11.7 ± 1.1.
In the case of “TATATTTTTATATTTTGTACATATAGTAAATATAAA [XGTACX_site4768]”, the “gcPBM binding intensity (ln)” value is reported as 10.8 ± 0.51.
“AATTATTCTATATATTGTACATGTTTGTTTTTTTTT [XGTACX_site3130]” was tested, and the “gcPBM binding intensity (ln)” value was 10.9 ± 0.42.
For “TCTGTAGTTTTTTACAGTACTTTTAGGTAATACATA [XGTACX_site7417]”, the “gcPBM binding intensity (ln)” value was 11 ± 0.79.
For “AATACTAAAAAGTGTACACATACATAAAAAATTGCA [CACACA_site5620]”, the “gcPBM binding intensity (ln)” value was 11.6 ± 0.87.
With “GCTTATTTTAATTCTTGTACTTATTTATATACAAAT [XGTACX_site2099]” the “gcPBM binding intensity (ln)” value was 11.2 ± 0.83.
“AAGGAAATATAATATACACACATAAGTGTACTTCTA [CACACA_site6079]” was tested, and the “gcPBM binding intensity (ln)” value was 11.7 ± 1.1.
For “ATATATATAATTTAAAGTACATATTTAAGAATGAAA [XGTACX_site2238]”, the “gcPBM binding intensity (ln)” value was 11.1 ± 0.67.
For “ATATTTATATATATATGTACATATGTGTGTTTTTAT [XGTACX_site3956]”, the “gcPBM binding intensity (ln)” value was 10.9 ± 0.51.
With “TACATAAACATTTATACACACATTATGTATACATAT [CACACA_site405]” the “gcPBM binding intensity (ln)” value was 10.04 ± 0.035.
“CGATATGTTCAATATTGTACTATTTATAATAATATG [XGTACX_site3051]” was tested, and the “gcPBM binding intensity (ln)” value was 11 ± 0.69.
For “ATTATATTTTTAAGTACACACATATAAATAAATATA [CACACA_site7682]”, the “gcPBM binding intensity (ln)” value was 11.4 ± 1.
In the case of “AGTAGATATAAAAGGAGTACACATATATATATAAAT [XGTACX_site4375]”, the “gcPBM binding intensity (ln)” value is reported as 11.6 ± 1.
With TAAAATTTGTACATAGTGCAATTTTTTTTTTTTTTT the “gcPBM binding intensity (ln)” value was 10.7 ± 0.52.
For “ATATATATTATATGCACACTAATAAGACTATTTAAA [CACACA_site3554]”, the “gcPBM binding intensity (ln)” value was 10.1 ± 0.23.
In the case of “AAAATTTTTCTTAAAGCATGCACAATTAAGAAGACG [TGCATGCA_site883]”, the “gcPBM binding intensity (ln)” value is reported as 10.2 ± 0.13.
“TTTCATTTTAGAAGTACACACAAAAAATAAAATAAT [CACACA_site2141]” was tested, and the “gcPBM binding intensity (ln)” value was 11.6 ± 0.92.
“TATAAAAGGTAAGAGTGTACAAGTAAAAAATTTTTA [XGTACX_site771]” was tested, and the “gcPBM binding intensity (ln)” value was 11.2 ± 0.7.
“TATCCTAACTTTAGATGTACACAAATAAAAAAAAAA [XGTACX_site4491]” was tested, and the “gcPBM binding intensity (ln)” value was 11.7 ± 0.91.
In the case of “TTCCCTTTTGTAAAATGTACATATATATTTAAACAA [XGTACX_site3263]”, the “gcPBM binding intensity (ln)” value is reported as 11.2 ± 0.54.
With “CTATAATAGAAGTGTACACACATATTTATGTCTGTA [CACACA_site7462]” the “gcPBM binding intensity (ln)” value was 11.7 ± 0.93.
With “AGAAAATATACAAAACGTACTTATATATTATATCTA [XGTACX_site3104]” the “gcPBM binding intensity (ln)” value was 10.9 ± 0.69.
“ACAAAATTTACAAAATGTACAAAATTTACAAAATAT [XGTACX_site3542]” was tested, and the “gcPBM binding intensity (ln)” value was 10.8 ± 0.49.
With “ATAATATATATATATATATTATCAAATATATATATA [GTGCAC_negctrl_site346]” the “gcPBM binding intensity (ln)” value was 9.55 ± 0.23.
With “AATATATATTTGTGTACACATTATATATATATATAT [CACACA_site6103]” the “gcPBM binding intensity (ln)” value was 11.9 ± 1.1.
“TTTTTTTTTTTAATATGTACGTAAAATAAGTTTAAA [XGTACX_site6495]” was tested, and the “gcPBM binding intensity (ln)” value was 11.4 ± 0.95.
For “AATTTTTATTTGTACACACATACATATATATTATAT [CACACA_site993]”, the “gcPBM binding intensity (ln)” value was 11.4 ± 0.83.
With “ATGGACTTTTATAGTTGTACATACTATGAGAACTTT [XGTACX_site2800]” the “gcPBM binding intensity (ln)” value was 11.7 ± 0.85.
“ATAAAGAAAAGGAACACACAAATATGTAAATATGTA [CACACA_site6356]” was tested, and the “gcPBM binding intensity (ln)” value was 10.06 ± 0.085.
For “TATATATAAAAAAAAAGTACATATAATATAATATTT [XGTACX_site7902]”, the “gcPBM binding intensity (ln)” value was 11.5 ± 1.
With “TATAAAATATATATCTGTACGTATTTTATTTTTTAT [XGTACX_site6257]” the “gcPBM binding intensity (ln)” value was 11.4 ± 0.88.
With “GACATTAATTATTTGACACACGACTGGGTGGTGATT [CACACA_site306]” the “gcPBM binding intensity (ln)” value was 10.09 ± 0.021.
“ATTTATATTACAAAAAGTACACACATAAATAAATAC [XGTACX_site1827]” was tested, and the “gcPBM binding intensity (ln)” value was 11.6 ± 0.92.
In the case of “GGGGGCTTTTATAAAAGTACAAAATGAATAAAAATT [XGTACX_site2393]”, the “gcPBM binding intensity (ln)” value is reported as 11.4 ± 0.97.
“GATTATTTTATAAGTACACACATTTATATATAATAA [CACACA_site2573]” was tested, and the “gcPBM binding intensity (ln)” value was 11.5 ± 1.1.
In the case of “ATAATTATAAAATAAACACACATATATATTTATATG [CACACA_site440]”, the “gcPBM binding intensity (ln)” value is reported as 9.98 ± 0.16.
For “ATTATATAATTTAATCGTACACAAATATTTGTTAGT [XGTACX_site5913]”, the “gcPBM binding intensity (ln)” value was 11.3 ± 0.8.
For “TATTTTCAAAATGTTGTACACACAAAAAAAAAAAAA [CACACA_site8437]”, the “gcPBM binding intensity (ln)” value was 11.5 ± 1.1.
